EP2 mod: modulators of human EP2 prostaglandin E2 receptor. EP2-expressing cells, cAMP HTRF FRET, PGE2 co-stimulation. induction, % at 25 µM. 0.83% of 260,000 active. AID 940;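 active = compounds whose cAMP rise, as percent of the full-agonist control response, exceeds 60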;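 note: rat C6 glioma line stably carrying human EP2 under a CMV promoter; the protocol text gives 20 µM as final concentration; 100% = response of wells given 1 µM PGE2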
Target sequence (P43116 whole entry, looked up): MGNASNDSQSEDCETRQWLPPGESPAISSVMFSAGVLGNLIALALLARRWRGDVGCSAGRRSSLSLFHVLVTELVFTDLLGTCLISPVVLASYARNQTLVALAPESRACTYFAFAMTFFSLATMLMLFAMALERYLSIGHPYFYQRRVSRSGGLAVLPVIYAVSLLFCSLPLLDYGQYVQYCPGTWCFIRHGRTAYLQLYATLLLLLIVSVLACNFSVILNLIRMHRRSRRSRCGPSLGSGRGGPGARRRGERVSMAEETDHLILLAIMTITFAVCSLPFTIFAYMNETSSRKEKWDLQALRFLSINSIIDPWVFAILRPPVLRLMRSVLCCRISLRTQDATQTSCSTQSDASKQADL
Insulin prom inh: TRM-6 insulin promoter activity inhibition; 0.9% of 130,000 active; inhibition, % at 2 µM; AID 1273; TRM-6 cells (human fetal islet line), insulin promoter-eGFP reporter, imaging; reporter expression induced with tamoxifen;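 active = inhibition above the mean plus 3 SD, with well images judged a real hit on visual review, cut at about 60% in these data, passing the limit was not always enough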
S1P3 antag: blocks the human S1P3 receptor; Q99500; CHO S1P3 NFAT-BLA reporter, FRET fluorescence, antagonist mode; inhibition, % at 4.98 µM; 0.27% of 170,000 active;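 active = inhibition above the plate cutoff, the mean inhibition of test wells on that plate plus 3 SD, cut at about 28% in these data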;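 note: cells challenged with S1P at its EC80 of 0.8 µM; blue over green emission ratio from cleaved BLA substrate after 4 h stimulation; 0% = S1P-stimulated wells and 100% = unstimulated DMSO-only wells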
S1P4 ag: agonists of human S1P4 receptor; O95977; S1P4-expressing cell line, agonist reporter assay; activation, % at 4.98 µM; 0.35% of 220,000 active; in the data active = activation above about 11%;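 note: 0% = DMSO vehicle and 100% = reference agonist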
S1P4 antag: human S1P4 receptor antagonism; O95977; S1P4-expressing cells, antagonist mode, reporter read-out; inhibition, % at 4.98 µM; 0.26% of 220,000 active; AID 1510; in the data active = inhibition above about 29%;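 note: 0% = wells stimulated with agonist and 100% = vehicle wells without agonist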
EP2 antag: inhibitors of human EP2 prostaglandin E2 receptor | 0.52% of 260,000 active | inhibition, % at 25 µM | P43116 | C6 glioma cells expressing human EP2, cAMP TR-FRET; cells stimulated with saturating PGE2;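 active = percent inhibition above 40 after rounding to a whole number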;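 note: rat C6 glioma host cells with rolipram phosphodiesterase inhibitor present; the protocol text gives 20 µM as final concentration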
EP2 confirm: EP2 receptor cAMP induction, counter-screens negative | shares compounds with EP2 mod | C6 glioma EP2 cells, cAMP HTRF induction; plus low (about EC15) PGE2 agonist | calls only at 20 µM (by protocol) | 47% of 1,300 active | AID 1080;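 active = cAMP induction above 50% in the main assay while under 30% in all four parallel counter assays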;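 note: rat C6 glioma cells stably expressing human EP2 receptor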
Starred values were filed as active, the others as inactive; i = inactive; . = not tested or not shown; + = active, no number; ! = repeats disagree. Rows were chosen to be rich in hits. Some 2.4% of all compounds tested hit in one or more screens of this group.

SMILES | EP2 mod | Insulin prom inh | S1P3 antag | S1P4 ag | S1P4 antag | EP2 antag | EP2 confirm
Cc1cccc(NC(=O)c2sc3ccccc3c2Cl)c1 | -45 | . | . | . | . | 15 | .
CC1CCCCN1C(=O)/C(=C\c1ccccc1)c1ccccc1 (stereo unspecified) | 69* | 16 | . | -1 | -16 | -1 | i
COc1cc(N)c(Cl)cc1C(=O)N1C2CCC1CC(c1ccc(F)cc1)C2 (stereo unspecified) | -36 | . | . | . | . | . | .
Cc1cccc(OCC(=O)N2CCOCC2)c1C | -19 | . | . | . | . | 6 | .
Cc1nc2cc(C)c(C)cc2s1 | 18 | . | -6 | 1 | -16 | 6 | .
C=CCC1(C)C(=O)N(c2ccccc2)c2ccccc21 (stereo unspecified) | 69* | . | -14 | 2 | -7 | 4 | i
CCOc1ccccc1NC(=O)c1c(Br)cnn1C | 69* | 6 | -5 | -1 | -20 | 3 | i
CC(=O)NC(c1ccccc1)c1cccnc1 (stereo unspecified) | 70* | . | 20 | 1 | -13 | 6 | i
O=C(Cn1nc(-c2ccccc2)ccc1=O)NCCCN1CCOCC1 | -1 | . | 9 | -3 | -9 | 11 | .
O=c1[nH]c(=O)c2cc(S(=O)(=O)Nc3ccc(N4CCCCCC4)cc3)ccc2[nH]1 | -99 | . | . | . | . | 6 | .
Cc1ccc2[nH]c(=O)c(CN(CCN(C)C)C(=O)Nc3ccccc3Cl)cc2c1 | -48 | . | . | . | . | 3 | .
CC(C)(C)NC(=O)Cn1c(-c2cccs2)cc2cccnc21 | -7 | . | . | . | . | 6 | .
COc1ccc(CC(=O)N2CCC(Cn3nc(-c4ccco4)ccc3=O)CC2)cc1 | 6 | . | . | . | . | . | .
CCc1nc(SCC(=O)Nc2ccc(Cl)cc2)n[nH]1 | -6 | . | . | . | . | 14 | .
CCN(CC)C(=O)CSc1nc(-c2ccccc2)ccc1C#N | 16 | . | 4 | 1 | -9 | 14 | .
COC(=O)c1sc(NC(=O)COc2ccc(Cl)cc2C)c(C#N)c1C | -27 | . | . | . | . | 15 | .
O=c1c2ccccc2c(=O)n(Cc2ccccc2)n1Cc1ccccc1 | 66* | -21 | -8 | 1 | -5 | 3 | +
CCSCC1COC(c2cccn2Cc2ccc(C)cc2)=N1 (stereo unspecified) | 27 | -50 | -33 | -1 | -3 | 9 | .
CC(Sc1nc2ccccc2n1C)C(=O)NC(c1ccccc1)c1ccccc1 (stereo unspecified) | 72* | -354 | . | 0 | -4 | 4 | +
CCn1c(SCC(=O)Nc2ccccc2Cl)nnc1-c1ccco1 | -20 | . | . | . | . | 14 | .
CCOC(=O)CSc1ncnc2c1sc1nc(N3CCOCC3)c3c(c12)CCCC3 | 75* | 0 | . | 2 | -16 | 10 | +
COc1ccc(CCNC(=O)CSc2nc(C3CC3)nc3ccccc23)cc1OC | -15 | . | . | . | . | 10 | .
Cc1ccc2[nH]c(=O)c(CN(CCCO)C(=O)Nc3ccccc3)cc2c1 | -31 | . | . | . | . | 4 | .
N#Cc1c(NC(=O)CSc2ncccn2)oc(-c2ccccc2)c1-c1ccccc1 | . | 0 | . | 0 | -5 | 8 | .
O=C1C(Nc2ccccc2)=C(N2CCCCC2)C(=O)c2ccccc21 | -4 | -14 | . | 0 | 0 | 23 | .
SMILES | EP2 mod | Insulin prom inh | S1P3 antag | S1P4 ag | S1P4 antag | EP2 antag | EP2 confirm
CCN=C1S/C(=C\c2ccc(O)c(OCC)c2)C(=O)N1CC | 81* | 25 | 7 | 1 | -20 | 8 | i
CCOc1cc(S(=O)(=O)NCCc2cccc(C)c2)c(OCC)cc1-n1cnnn1 | 68* | -36 | -4 | 0 | -6 | 5 | i
N#Cc1c(NC(=O)CSc2n[nH]c(Cc3ccccc3)n2)oc(-c2ccccc2)c1-c1ccccc1 | 77* | 19 | -18 | 0 | -1 | 6 | i
CC(=O)CSc1ncnc2sc3c(c12)CCC(C)C3 (stereo unspecified) | 61* | -21 | -7 | 0 | 12 | 5 | i
Cn1c(=O)[nH]c(=O)c2c1nc(N1CCCCCC1)n2Cc1cccc2ccccc12 | 66* | -20 | . | 0 | -19 | -4 | i
O=C(/C(=C/O)N=Nc1ccccc1Cl)c1ccccc1 | 69* | -19 | -16 | 0 | -1 | 5 | +
CCOC(=O)c1oc2ccccc2c1NC(=O)c1ccccc1OC | 79* | 0 | 13 | 0 | -4 | 10 | +
CCn1ncc(C(=O)N2C[C@H](C(=O)O)[C@@H](c3ccccc3F)C2)c1C | -11 | . | . | . | . | . | .
CCOc1ccc(NC(=O)c2sc(NC(=O)C(C)C)c(C(=O)OC)c2C)cc1 | -16 | . | . | . | . | 12 | .
Cc1ccc(-c2cc3nn(-c4ccccc4)c(N)c3c(=O)o2)cc1 | 66* | . | . | 0 | -29 | 21 | i
CC(=O)Nc1sc2c(c1C(c1cccs1)N1CCOCC1)CCCC2 (stereo unspecified) | 51 | . | -2 | 1 | -3 | 14 | i
Cc1c(C)c2ccc(OCC(=O)Nc3cccc(C#N)c3)c(C)c2oc1=O | -10 | . | . | . | . | 12 | .
Cc1ccc(CC(=O)NCCN2CCC(O)(c3ccc(C)cc3)CC2)cc1 | -16 | . | . | . | . | 7 | .
Cc1ccc2[nH]c3c(=O)n(N)c(=O)[nH]c3c2c1 | -33 | . | -8 | 0 | 7 | 7 | .
CCOc1ccc2[nH]c3nc(SCC(=O)Nc4ccccc4F)nnc3c2c1 | -37 | . | . | . | . | 16 | .
c1ccc2c(-c3nc(C4CCCCC4)no3)cc(-c3ccncc3)nc2c1 | 67* | 56 | -24 | 2 | -8 | 5 | +
Cc1ccc(-c2nnn(CC(=O)N(C)C3CCCCC3)n2)cc1 | -30 | . | . | . | . | 8 | .
O=c1c2ccccc2n(Cc2ccc(Cl)cc2)c(=O)n1Cc1ccco1 | 51 | -62 | 7 | 0 | -7 | 4 | +
C(=N\N(Cc1ccccc1)c1ccccc1)/c1cccnc1 | 70* | -24 | 9 | 0 | 13 | 11 | +
CC(C)n1c2ccccc2c2nc3ccccc3nc21 | 58 | -7 | 6 | 1 | -5 | 15 | +
COCCn1c(SC(C(=O)Nc2cc(C)ccc2OC)c2ccccc2)nnc1-c1ccc(Cl)cc1 (stereo unspecified) | 55 | . | 11 | 0 | -6 | 8 | i
COc1ccc(C(=O)Nc2cc(C)nn2-c2nc3ccccc3[nH]2)c(OC)c1 | 70* | 14 | 5 | 0 | -7 | 7 | +
C=CCNCc1cccn1-c1sc2c(c1C#N)CCCC2 | 2 | -36 | . | 0 | 2 | 4 | .
COc1ccc(-c2nnc(N3CCC(C)CC3)c3ccccc23)cc1 | 66* | -67 | . | -1 | -9 | . | i
CCc1c(-c2n[nH]c(=S)n2Cc2ccccc2)csc1C | 51 | 38 | 1 | 0 | 8 | 6 | i
